Structures are written as SMILES. Out of some 13,000 compounds screened, about 3,200 (25%) showed an effect of 50% or more. This is one part of the list.

The subject of the test is P. falciparum stage V gametocytes. Details: BacTiter-Glo ATP luminescence viability of purified stage V gametocytes in 384-well plates, per cent inhibition versus DMSO. To be noted: 48 h, 5 µM; inhibitor.
By % Inhibition is commonly meant the relative decrease from the control value, in per cent. Take `O=C(Cc1ccc(NC(=O)c2ccc(O)c(-c3ccc(Cl)c(Cl)c3)c2)cc1)NCCc1ccc(Cl)c(Cl)c1` [TCMDC-140873]: the “% Inhibition” value was 3.533%.

For `O=c1cc(NCCCNC2CCCc3c2cc(Cl)c(Cl)c3Cl)[nH]c2ccccc12` (stereo not shown) [TCMDC-139478], the “% Inhibition” value is 2.268%.

As for `COc1ccc2nccc([C@@H](O)CN3CCC(NCc4cc5c(F)ccc(F)c5[nH]4)CC3)c2c1` [TCMDC-140739], the “% Inhibition” value worked out at -16.25%.

In the case of `Cc1[nH]cnc1-c1cccc(NC(=O)c2cc3ccccc3s2)c1` [TCMDC-140418], the “% Inhibition” value was -4.001%.

`COc1ccc2nc(C)cc(NN=Cc3ccccc3F)c2c1` [TCMDC-142083]: the “% Inhibition” value was determined as 38.04%.

As to `CC(C)Cn1cc(C2CCN(CCN3CCC(CNC(=O)c4ccc(NC(=O)c5cc(Cl)cc(Cl)c5)cc4)CC3)CC2)c2ccccc21` [TCMDC-138868], the “% Inhibition” value is recorded as 108.5%.

In the case of `COCCNCc1ccc(-c2ccc(CNC3CCN(Cc4ccccc4)CC3)cc2)cc1` [TCMDC-140490], the “% Inhibition” value is recorded as 23.65%.

Consider `COc1c(F)ccc2ncc(Cl)c(CCN3CCC(NCc4ccc5c(n4)NC(=O)CS5)CC3)c12` [TCMDC-141955], for which the “% Inhibition” value amounted to 54.36%.

Turning to `COc1ccc(CCNCCCCCCNCCCc2ccc(Cl)cc2)cc1OC` [TCMDC-131280], the “% Inhibition” value was determined as 105.1%.

On to `COc1ccc(OC)c(C=CC(=O)NC2CCC(CN3CCC(c4c[nH]c5ccccc45)CC3)CC2)c1` (stereo not drawn) [TCMDC-139893], for which the “% Inhibition” value is 103%.

Turning to `CCN(CCCN1CCCCC1)c1cc(C)nc(Nc2ccc(C(C)C)cc2)n1` [TCMDC-132454], the “% Inhibition” value is -8.614%.

`CC(C)c1ccc(-c2noc(SCC(=O)N(C)c3ccc(F)cc3)n2)cc1` [TCMDC-124744]: the “% Inhibition” value was determined as -3.802%.

With `Cc1nc(-c2ccc(-c3ccc(C(=O)Nc4ccc(C(C)C)c(OCCN(C)C)c4)cc3)c(C)c2)no1` [TCMDC-138990], the “% Inhibition” value is -34.94%.

`O=[N+]([O-])c1ccc(/C=N/Nc2cc(-c3ccccc3)nc3ccccc23)o1` [TCMDC-142051]: the “% Inhibition” value stood at 34.86%.

Take `N[C@@H](Cc1ccc(O)cc1)C(=O)NC(c1ccccc1)c1c(O)ccc2ccccc12` (stereo partly shown) [TCMDC-141232]: the “% Inhibition” value amounted to 9.479%.

With `c1ccc2[nH]c(Nc3ccc(Nc4nc5ccccc5[nH]4)cc3)nc2c1` [TCMDC-131951], the “% Inhibition” value is recorded as -2.479%.

For the molecule `c1ccc(-c2nc(NC3CCCCC3)cc(C3CC3)n2)nc1` [TCMDC-125825], the “% Inhibition” value is on record as 105.2%.

Take `O=C(c1cccs1)N(Cc1cccc(-c2ccc(CNCCc3ccccc3)cc2)c1)C1CCN(Cc2ccccc2)CC1` [TCMDC-140566]: the “% Inhibition” value was found to be 66.5%.

For the molecule `Cc1ccc(C2(C)CC(C)(C)N(C(=O)COc3ccc4ccccc4c3)c3ccccc32)cc1` (stereo not drawn) [TCMDC-124089], the “% Inhibition” value was -65.04%.

As for `O=C(Nc1ccc(-c2ccccc2)cc1)Nc1cccc(Cn2nc(Cl)c(N3CCNCC3)cc2=O)c1` [TCMDC-141694], the “% Inhibition” value is listed as -35.56%.

With `Clc1ccc2c(NCCCCCCCCNc3ccnc4cc(Cl)ccc34)ccnc2c1` [TCMDC-137733], the “% Inhibition” value was 25.46%.

For `COc1ccc(-c2cccc(NC(=O)c3cccc(Cl)c3)c2)cc1CN1CCC(O)CC1` [TCMDC-132618], the “% Inhibition” value is 87.3%.

As to `CCN(CCCN1CCCCC1)c1cc(C)nc(Nc2ccc3c(c2)CCC3)n1` [TCMDC-132443], the “% Inhibition” value stood at -21.7%.

Consider `CCc1cn2c3c(cc(C(=O)N[C@@H](Cc4ccccc4)[C@H](O)CNC(C)(C)c4cccc(OC)c4)cc13)N(C)S(=O)(=O)C2` [TCMDC-135393], for which the “% Inhibition” value is given as 41.96%.

Turning to `CC(C)CNCc1ccc(OCc2cccc(COc3ccc(CNCC(C)C)cc3I)c2)c(I)c1` [TCMDC-137260], the “% Inhibition” value is given as 108.7%.

On to `COc1ccc(OCc2ccccn2)c(C2CCN(CCCCNC(=O)c3ccc(NC(=O)c4ccc(Cl)cc4)cc3)CC2)c1` [TCMDC-138311], for which the “% Inhibition” value is on record as -15.54%.

The record behind these values is paper PMC4552634, “A New Set of Chemical Starting Points with Plasmodium falciparum Transmission-Blocking Potential for Antimalarial Drug Discovery” (PLoS ONE, 2015).
